Rows were chosen to be rich in hits. Some 2.4% of all compounds tested hit in one or more screens of this group.
D2 antag: HTS Assay for Allosteric Antagonists of the Human D2 Dopamine Receptor: Primary Screen for Antagonists. HEK293 TREx D2 cells, calcium flux, dopamine EC80. AID 485344, 2010. 2% of 340,000 active. inhibition, % at 10 µM. D(2) dopamine receptor (Homo sapiens), P14416; in the data active = inhibition above about 30%; inactive = below that, where a call was filed; note: 0% is about no effect
Target sequence (P14416 whole entry, looked up): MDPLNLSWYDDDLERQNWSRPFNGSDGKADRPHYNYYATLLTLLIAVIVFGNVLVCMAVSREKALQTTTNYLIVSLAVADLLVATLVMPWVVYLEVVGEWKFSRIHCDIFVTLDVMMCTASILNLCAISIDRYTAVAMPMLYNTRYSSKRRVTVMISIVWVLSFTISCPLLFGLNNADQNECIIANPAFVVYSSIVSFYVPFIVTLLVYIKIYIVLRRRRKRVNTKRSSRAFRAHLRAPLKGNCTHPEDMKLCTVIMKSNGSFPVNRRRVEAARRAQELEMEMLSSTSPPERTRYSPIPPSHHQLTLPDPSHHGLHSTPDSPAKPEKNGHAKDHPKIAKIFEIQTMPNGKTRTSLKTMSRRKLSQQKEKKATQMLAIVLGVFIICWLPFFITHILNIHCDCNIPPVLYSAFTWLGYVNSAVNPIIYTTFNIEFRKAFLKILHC
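Antagonism is scored as inhibition of an EC80 dopamine-evoked calcium signal in a force-coupled, tetracycline-inducible HEK293 T-REx D2 line, with compound present 180 s before agonist.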
D2 PAM-1: Beta-Arrestin HTS for Positive Allosteric Modulators of the Human D2 Dopamine Receptor: Potentiators; AID 624464, 2012; DiscoveRx D2 beta-arrestin cells, luminescence, 90 min; 100% = 57 uM dopamine signal; 0.23% of 360,000 active; potentiation, % (test concentration not listed); in the data active = potentiation above about 50%; inconclusive = mostly about 30% to 49%
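D2 cells co-treated with compound plus 50 nM dopamine (EC20) for 90 min at 37 deg C to detect potentiation. Beta-arrestin recruitment was read as enzyme-fragment luminescence after 1 h at ambient temperature. Full response was set by 57 uM dopamine.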
D2 PAM-2: HTS Assay for Positive Allosteric Modulators of the Human D2 Dopamine Receptor: Primary Screen for Potentiators | HEK293 T-REx D2, calcium flux, EC20 dopamine potentiation | 0.34% of 340,000 active | AID 485347, 2010 | D(2) dopamine receptor (Homo sapiens), P14416 | potentiation, % at 10 µM;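 active = potentiation over 3 SD above the plate norm, cut at about 30% in these data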; note: 0% is about no effect
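Primary screen. Calcium kinetics in induced HEK293 T-REx D2 cells: compound pre-addition 180 s, EC20 dopamine, 180 s more.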
D2 ag-1: HTS Assay for Allosteric Agonists of the Human D2 Dopamine Receptor: Primary Screen for Agonists; D(2) dopamine receptor (Homo sapiens), P14416; HEK293 T-REx D2 cells, calcium flux agonist mode; activation, % at 2 µM; 0.53% of 340,000 active;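 active = activation over 3 SD above normal in the single-dose calcium agonist read, cut at about 30% in these data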; note: 0% is about no effect
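Agonism is scored from calcium flux in a force-coupled, inducible HEK293 cell line expressing D2, read kinetically for 180 s after compound addition against dopamine controls.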
D2 ag-2: Beta-Arrestin HTS for Positive Allosteric Modulators of the Human D2 Dopamine Receptor: Agonists; 0.084% of 360,000 active; D(2) dopamine receptor (Homo sapiens), P14416; DiscoveRx PathHunter D2 beta-arrestin, luminescence, 90 min; 100% = 57 uM dopamine signal; activation, % (test concentration not listed); in the data active = activation above about 40%; inconclusive = between about 15% and that limit
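Agonist mode: compounds alone added to overnight-plated D2 PathHunter cells for 90 min at 37 C, with 57 uM final dopamine (EC100) defining full response. Beta-arrestin recruitment detected by chemiluminescent reagent, read after 1 h at ambient temperature.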
Numbers without * were called inactive.

How did N#CCc1ccc(NC(=O)/C=C/c2ccc([N+](=O)[O-])o2)cc1 do in these assays?
D2 antag: 32*; D2 PAM-1: -7; D2 PAM-2: 0; D2 ag-1: 0; D2 ag-2: 14

What do the screens show for `COc1ccc(N(C(=O)c2snc(C(N)=O)c2N)C(C(=O)NCc2ccccc2)c2ccc(O)cc2)cc1` (stereo unspecified)?
D2 antag: 0; D2 PAM-1: 1; D2 PAM-2: -3; D2 ag-1: 0; D2 ag-2: 0

What do the screens show for `C/C(=N\NC(=O)c1cc2ccccc2cc1O)c1ccc2c(c1)OCO2`?
D2 antag: 33*; D2 PAM-1: 13; D2 PAM-2: -3; D2 ag-1: 1; D2 ag-2: -6

Results for CCNc1nc(N)c(C(=C(C#N)C#N)c2ccccc2)s1 ?
D2 antag: 45*; D2 PAM-1: -39; D2 PAM-2: -18; D2 ag-1: -1; D2 ag-2: -3

Results for OCC1(Cc2ccccc2)CCCN(Cc2ccc(-c3ccco3)cc2)C1 (stereo unspecified) ?
D2 antag: 54*; D2 PAM-1: -29; D2 PAM-2: -20; D2 ag-1: -2; D2 ag-2: -6

How did O=C(/C=C/c1ccc(Cl)cc1)NC(=S)Nc1ccc(CN2CCOCC2)cc1 do in these assays?
D2 antag: 0; D2 PAM-1: -21; D2 PAM-2: -22; D2 ag-1: 35*; D2 ag-2: 1

What do the screens show for `Cc1ccccc1N1C(=O)CC(Nc2ccc3c(c2)OCO3)C1=O` (stereo unspecified)?
D2 antag: 31*; D2 PAM-1: -4; D2 PAM-2: -2; D2 ag-1: -1; D2 ag-2: -6

How did CC(C)CN1C(=O)c2ccc(C(=O)NCc3ccccn3)cc2C1=O do in these assays?
D2 antag: 4; D2 PAM-1: -6; D2 PAM-2: 0; D2 ag-1: 1; D2 ag-2: -2

Results for C=CCNc1nc(C(=O)OCC(=O)Nc2c(Cl)cccc2C(F)(F)F)cs1 ?
D2 antag: 36*; D2 PAM-1: -1; D2 PAM-2: -4; D2 ag-1: 0; D2 ag-2: 2

What do the screens show for `N/C(=N\OC(=O)c1cccc2ccccc12)c1cccc([N+](=O)[O-])c1`?
D2 antag: 4; D2 PAM-1: 83*; D2 PAM-2: -9; D2 ag-1: 0; D2 ag-2: inconclusive

Results for Cn1c(=O)n(Cc2ccccc2)c(=O)c2c1nc1n2CCCN1Cc1ccccc1 ?
D2 antag: 1; D2 PAM-1: 6; D2 PAM-2: 20; D2 ag-1: 0; D2 ag-2: -3

What do the screens show for `Cc1ccc(S(=O)(=O)NCC(c2cccnc2)N2CCN(Cc3ccccc3)CC2)cc1` (stereo unspecified)?
D2 antag: -8; D2 PAM-1: -7; D2 PAM-2: -7; D2 ag-1: 13; D2 ag-2: -1

What do the screens show for `COc1ccc(CNC(=O)COC(=O)c2n[nH]c3ccccc23)cc1OC`?
D2 antag: 30*; D2 PAM-1: -6; D2 PAM-2: 5; D2 ag-1: 1; D2 ag-2: 1

What do the screens show for `CCOC(=O)CSc1nc2cc3c(cc2c(=O)n1CCCC(=O)NCc1ccc2c(c1)OCO2)OCO3`?
D2 PAM-2: 3; D2 ag-1: 0

What do the screens show for `Cc1c(Cl)cccc1NS(=O)(=O)c1ccc2[nH]cc(C(=O)NC3CCCC3)c(=O)c2c1`?
D2 PAM-2: -4; D2 ag-1: -1

Results for C(=Nc1ccc(Nc2ccccc2)cc1)c1ccc2ccccc2c1 ?
D2 antag: -9; D2 PAM-1: 52*; D2 PAM-2: -7; D2 ag-1: 0; D2 ag-2: 10

What do the screens show for `C[C@H](NC(=O)OC(C)(C)C)c1nnc(SCc2ccc(Cl)cc2Cl)o1`?
D2 PAM-2: -4; D2 ag-1: 0

Results for CCOc1ccc(CNC(=O)c2cccc(NC(=O)N3CCSc4ncccc43)c2)cc1OC ?
D2 PAM-2: -3; D2 ag-1: 0

Screening data (PubChem BioAssay)
